# Whole data set: some 8,300 sequences, median “log2 fold change of degron read counts, EGFP-low vs EGFP+ sorted cells (limma voom), compound-induced degradation” near -1.1, cut for the highest 2% near 3.2. Many of the other results were omitted from the sample, so the highest values are more common in it than they were.
# T1: CRBN, Q96SW2
# T1 chain: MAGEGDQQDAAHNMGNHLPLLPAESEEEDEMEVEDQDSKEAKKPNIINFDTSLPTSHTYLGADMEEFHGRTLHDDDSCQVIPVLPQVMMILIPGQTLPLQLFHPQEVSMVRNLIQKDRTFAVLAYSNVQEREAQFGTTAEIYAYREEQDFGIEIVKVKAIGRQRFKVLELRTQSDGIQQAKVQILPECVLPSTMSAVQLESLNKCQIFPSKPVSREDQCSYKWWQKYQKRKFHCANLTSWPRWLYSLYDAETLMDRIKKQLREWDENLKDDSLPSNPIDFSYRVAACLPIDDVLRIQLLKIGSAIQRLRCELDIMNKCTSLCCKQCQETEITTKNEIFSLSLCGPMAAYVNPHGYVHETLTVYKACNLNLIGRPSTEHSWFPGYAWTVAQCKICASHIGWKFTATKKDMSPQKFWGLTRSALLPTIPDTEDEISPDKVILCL
# Target: T1, CRBN, Q96SW2
# Experiment: log2 fold change of degron read counts, EGFP-low vs EGFP+ sorted cells (limma voom), compound-induced degradation; higher = more compound-induced degradation of the degron-EGFP fusion; degrons are variants of IKZF1/3 zinc finger 2; compound dose not given here
# Details: Jurkat, 18 h
# [1] = compound: compound 19 (5-tert-butyl-thalidomide)
# [2] = compound: compound 22 (5-morpholino-thalidomide)
# [3] = compound: compound 33 (diphenyl IMiD analogue)
# 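Also: pooled lentiviral library of zinc finger degron-EGFP fusions in mCherry-positive Jurkat cells, FACS-sorted after compound exposure, with degron abundance counted by next-generation sequencing.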
Sequence,log2 fold change of degron read counts [1],log2 fold change of degron read counts [2],log2 fold change of degron read counts [3],log2 fold change of degron read counts (compound: thalidomide)
"FFCEICGHRFTQKGNLLRHIKL [46F_47F_49E_50I_52G_53H_54R_55F_67L_, Q9UKT9]",-1.06,-1.44,-1.47,-1.72
"FDCPICGAVFTQKGNLLRHIKL [46F_47D_49P_50I_52G_53A_54V_55F_67L_, Q9UKT9]",0.604,0.176,1.99,1.81
"FICEVCGAPFTQKGNLLRHIKL [46F_47I_49E_50V_52G_53A_54P_55F_67L_, Q9UKT9]",2.03,3.48,2.78,3.17
"FCCNVCGAPFTQKGNLLRHIKL [46F_47C_49N_50V_52G_53A_54P_55F_67L_, Q9UKT9]",1.3,0.686,-0.00676,0.263
"FFCEVCGADFTQKGNLLRHIKL [46F_47F_49E_50V_52G_53A_54D_55F_67L_, Q9UKT9]",-0.0497,0.23,-0.854,-0.804
"FTCNVCGAPFTQKGNLLRHIKL [46F_47T_49N_50V_52G_53A_54P_55F_67L_, Q9UKT9]",0.145,1.49,0.972,1.51
"FSCEVCGAPFTQKGNLLRHIKL [46F_47S_49E_50V_52G_53A_54P_55F_67L_, Q9UKT9]",2.89,2.01,0.358,1.1
"FTCEVCGAPFTQKGNLLRHIKL [46F_47T_49E_50V_52G_53A_54P_55F_67L_, Q9UKT9]",2.16,3.25,1.81,2.71
"FNCEVCGAPFTQKGNLLRHIKL [46F_47N_49E_50V_52G_53A_54P_55F_67L_, Q9UKT9]",2.7,1.8,0.0261,0.847
"FDCEVCGAPFTQKGNLLRHIKL [46F_47D_49E_50V_52G_53A_54P_55F_67L_, Q9UKT9]",0.668,-1.2,-1.15,-0.746
"FFCEVCGAPFTQKGNLLRHIKL [46F_47F_49E_50V_52G_53A_54P_55F_67L_, Q9UKT9]",4,3.18,1.98,1.73
"FHCEVCGAPFTQKGNLLRHIKL [46F_47H_49E_50V_52G_53A_54P_55F_67L_, Q9UKT9]",3.54,3.17,2.03,1.38
"FACEVCGAPFTQKGNLLRHIKL [46F_47A_49E_50V_52G_53A_54P_55F_67L_, Q9UKT9]",3.19,1.62,-0.375,0.871
"FMCDVCGACFTQKGNLLRHIKL [46F_47M_49D_50V_52G_53A_54C_55F_67L_, Q9UKT9]",-1.81,-1.41,0.979,-1.1
"FICNQCGAEFTQKGNLLRHIKL [46F_47I_49N_50Q_52G_53A_54E_55F_67L_, Q9UKT9]",-3.37,-3.09,-2.19,-1.75
"FHCEICGAWFTQKGNLLRHIKL [46F_47H_49E_50I_52G_53A_54W_55F_67L_, Q9UKT9]",-0.982,-1.57,-0.784,-2.02
"FVCEVCGAPFTQKGNLLRHIKL [46F_47V_49E_50V_52G_53A_54P_55F_67L_, Q9UKT9]",2.23,3.61,2.24,3.07
"FCCEVCGAPFTQKGNLLRHIKL [46F_47C_49E_50V_52G_53A_54P_55F_67L_, Q9UKT9]",3.23,2.09,0.726,1.26
"FRCEVCGAPFTQKGNLLRHIKL [46F_47R_49E_50V_52G_53A_54P_55F_67L_, Q9UKT9]",3.45,3.6,3.39,3.62
"FRCEVCGADFTQKGNLLRHIKL [46F_47R_49E_50V_52G_53A_54D_55F_67L_, Q9UKT9]",-1.68,-1.6,1.33,0.331
"FGCEVCGAPFTQKGNLLRHIKL [46F_47G_49E_50V_52G_53A_54P_55F_67L_, Q9UKT9]",0.82,-0.556,-1.51,-1.08
"FQCEVCGAPFTQKGNLLRHIKL [46F_47Q_49E_50V_52G_53A_54P_55F_67L_, Q9UKT9]",3.05,3.49,1.41,3.53
"FWCEVCGAPFTQKGNLLRHIKL [46F_47W_49E_50V_52G_53A_54P_55F_67L_, Q9UKT9]",3.08,2.92,1.89,1.01
"FLCEVCGAPFTQKGNLLRHIKL [46F_47L_49E_50V_52G_53A_54P_55F_67L_, Q9UKT9]",2.39,2.45,2.33,2.97
"FYCEVCGAPFTQKGNLLRHIKL [46F_47Y_49E_50V_52G_53A_54P_55F_67L_, Q9UKT9]",3.69,3.45,2.63,1.63

# — the supplement of paper PMC12645437, “Orthogonal IMiD-Degron Pairs Induce Selective Protein Degradation in Cells” (ACS Chemical Biology, 2025)
